Experimental findings from PubChem BioAssay (NCATS) are described below.

Each structure is given as a SMILES string. Where “and” joins values, the source holds several entries; their conditions need not be identical. Identical values can stand only once. A number with no mark means an inactive call. Results filed as inconclusive are left out. Calls of active or inactive are those of the source. The call rests on the fitted dose curve; in most records, active means well fitted curve in the direction sought with a large enough effect; inconclusive means small, poorly fitted or top-dose-only effect, or another doubt; inactive means no such curve, though single readings can be large; an effect the other way counts as inactive or inconclusive.

A short description of test [1]: qHTS to identify inhibitors of the type 1 interferon - major histocompatibility complex class I in skeletal muscle: primary screen against the NCATS LOPAC collection (AID 1347405).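 Further: lytic HiBiT luminescence reporting HLA-B protein level.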 The essentials: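 Luminescence from HiBiT fused to endogenous HLA-B in CRISPR-engineered human myoblasts served as the read-out. Cells received 4.0 ng/ml IFN-beta plus compound (seven concentrations, 1:4.3 steps, highest 46 uM final) for 24 hrs before lytic detection.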

Test [2] in a line: qHTS to identify inhibitors of the type 1 interferon - major histocompatibility complex class I in skeletal muscle: primary screen against the NCATS Pharmaceutical Collection (AID 1347407). The essentials: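 Luminescence from HiBiT-tagged endogenous HLA-B*08:01 served as the read-out of IFN-beta-induced MHC class I in CRISPR-engineered C25cl48 myoblasts. Cells received 4 ng/ml IFN-beta plus compound (high final 46 uM, […]) for 24 h.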
In general terms: Quantitative high-throughput screening tests each substance at several concentrations.

Test [3] in a line: qHTS for inhibitors of adenylyl cyclases using a fission yeast platform: a pilot screen against the NCATS LOPAC library (AID 1347410). The essentials:
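Fission yeast qHTS: CHP2027 cells (AC9-GNAS-PDE4D2, fbp1-GFP), 5x10^6 cells/mL working density, EMM + His/Lys/Ura; LOPAC at up to 57 µM final; 18 h dark, 30C; GFP by laser cytometry. DPI positive control, DMSO vehicle.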

Test [4] in a line: qHTS to identify inhibitors of the type 1 interferon - major histocompatibility complex class I in skeletal muscle: primary screen against the NCATS Mechanism Interrogation Plate v5.0 (MIPE) Libary (AID 1347411). Further: nearly all actives have a fitted effect of over 65% in size. Further: potency means the concentration at half of the fitted maximal effect. Summed up:
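Luminescence from HiBiT-tagged endogenous HLA-B*08:01 served as the MHC class I read-out. CRISPR-engineered C25cl48 human myoblasts received 4.0 ng/ml IFN-beta plus compound for 24 hrs, with an 11-point, 1:3 series topping at 46 uM final.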

For test [5], the target named is Protein phosphatase 1D (Homo sapiens) (UniProt O15297). Kind of test: RapidFire Mass Spectrometry qHTS Assay for Modulators of WT P53-Induced Phosphatase 1 (WIP1) (AID 1347424).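 Further: amount of dephosphorylated VEPPL-S-QETFS peptide product formed by WIP1.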 Further: potency means the concentration at half of the fitted maximal effect. The essentials: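 10 nM WIP1 preincubated with compounds 1 hr at room temperature in pH 7.5 Tris buffer with 30 mM MgCl2, 1 mM TCEP; 2 uM VEPPL-pS-QETFS phosphopeptide for 5 min, formic acid quench; dephosphorylated product quantified by RapidFire MS against labelled standard.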
Sequence of Protein phosphatase 1D (Homo sapiens) (O15297 whole entry, looked up): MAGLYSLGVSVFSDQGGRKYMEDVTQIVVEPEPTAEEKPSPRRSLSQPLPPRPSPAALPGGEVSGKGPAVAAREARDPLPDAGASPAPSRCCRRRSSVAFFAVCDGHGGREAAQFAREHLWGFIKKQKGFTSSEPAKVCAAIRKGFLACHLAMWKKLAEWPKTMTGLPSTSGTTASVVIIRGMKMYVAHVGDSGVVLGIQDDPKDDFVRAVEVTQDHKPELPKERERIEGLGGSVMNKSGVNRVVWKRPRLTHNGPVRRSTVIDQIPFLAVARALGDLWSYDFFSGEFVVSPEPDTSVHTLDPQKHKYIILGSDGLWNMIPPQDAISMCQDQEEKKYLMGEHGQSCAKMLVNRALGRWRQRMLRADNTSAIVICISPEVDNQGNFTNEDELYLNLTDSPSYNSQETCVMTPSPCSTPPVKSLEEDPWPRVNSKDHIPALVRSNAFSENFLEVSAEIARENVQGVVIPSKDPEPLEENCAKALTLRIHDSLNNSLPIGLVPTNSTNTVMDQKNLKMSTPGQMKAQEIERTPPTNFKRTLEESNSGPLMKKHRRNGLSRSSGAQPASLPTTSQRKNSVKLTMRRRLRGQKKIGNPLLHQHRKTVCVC

Test [6] in a line: Validation qHTS assay for inhibitors of Activation Induced Cytidine Deaminase (AID): UDG Counterscreen signal (AID 1347427). The essentials:
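Counterscreen read of UDG activity (2 U/mL, 4/3x) in the FRET deamination format with AID (1 uM, 4/3x), DJC20/DJC23 substrates (250 nM, 4x), 4 h at room temperature. NaOH stop, fluorescence at 560 ex/665 em.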

Test [7] has as its target Single-stranded DNA cytosine deaminase (Homo sapiens) (UniProt Q9GZX7). Description: Validation qHTS assay for inhibitors of Activation Induced Cytidine Deaminase (AID): AID signal (AID 1347429). Summed up:
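Fluorescence at 540 nm excitation and 590 nm emission reports ssDNA cytosine deamination by AID, with UDG in the same well. Compound-treated reactions ran 4 hr at room temperature with DJC20/DJC23 substrate, followed by 30 min NaOH treatment.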

Test [8] can be described thus: Primary qHTS for inhibitors of La Crosse Virus (LACV) - induced cell death in SH-SY5Y cells (AID 1508616).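 Further: top concentration of the series differs between compounds; higher means more rescue of cells from virus-induced death.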 The essentials:
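Protection against LACV-induced cell death is scored in SH-SY5Y cells exposed to compounds and virus (0.01 MOI) for 6 days. Data normalized to virus-infected DMSO wells and virus-free DMSO wells.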

Test [9] concerns the target Protein phosphatase 1D (Homo sapiens) (UniProt O15297). Description: Rhodamine-PBP qHTS Assay for Modulators of WT P53-Induced Phosphatase 1 (WIP1) (AID 1347425). Summed up:
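WIP1 (5 nM final) was preincubated with compound for 1 hour at room temperature. It then dephosphorylated 10 uM VEPPL-pS-QETFS peptide in Tris-HCl pH 7.5 with 30 mM MgCl2. Released Pi was detected by 10 uM Rh-PBP fluorescence (ex 525/em 598 nm) read at 1-min intervals for 11 min, as delta f1 - f0.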

Test [10] has as its target Calcium and integrin-binding protein 1 (Homo sapiens) (UniProt Q99828). Kind of test: Confirmatory qHTS for Identification of Calcium Integrin Binding Protein 1 (CIB1) Competitor (AID 1508617). Further: potency means the concentration at half of the fitted maximal effect; nearly all actives have a fitted effect of over 65% in size. Summed up:
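FP competition: CIB1-GST (1 uM final) in 5 mM HEPES pH 7.4, 125 mM NaCl, 5 mM CaCl2, 0.01% Tween20 preincubated 15 min RT with compounds (up to 114 uM), then FITC-alphaIIb peptide (100 nM), 15 min RT; Ex 480/Em 540.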

Sequence of Single-stranded DNA cytosine deaminase (Homo sapiens) (Q9GZX7 whole entry, looked up): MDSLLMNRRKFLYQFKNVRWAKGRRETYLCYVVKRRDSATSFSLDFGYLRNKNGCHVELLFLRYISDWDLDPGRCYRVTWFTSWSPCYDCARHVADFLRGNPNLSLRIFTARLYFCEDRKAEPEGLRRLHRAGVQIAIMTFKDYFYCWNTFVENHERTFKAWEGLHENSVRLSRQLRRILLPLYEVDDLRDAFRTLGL
Sequence of Calcium and integrin-binding protein 1 (Homo sapiens) (Q99828 whole entry, looked up): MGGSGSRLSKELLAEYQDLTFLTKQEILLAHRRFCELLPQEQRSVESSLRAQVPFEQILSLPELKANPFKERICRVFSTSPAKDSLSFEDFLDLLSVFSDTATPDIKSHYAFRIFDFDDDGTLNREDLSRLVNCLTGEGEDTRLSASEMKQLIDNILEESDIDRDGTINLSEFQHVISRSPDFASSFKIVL

For the molecule `NC(N)=NC(=O)c1nc(Cl)c(N)nc1N`, the Potency entry in [1], in test [4], in [5] and in test [7] was “inactive” each time. Also, the molecule was classed as inactive in test [2], in test [3], in [6] and in test [8].

Regarding `Cc1ccc(N(CC2=NCCN2)c2cccc(O)c2)cc1`, the Potency result in test [1], in [4], in test [5] and in test [7] was “inactive” in each case. The outcome in test [2], in test [3], in test [6] and in test [8] was inactive.

`Cc1[nH]c(=O)c(C#N)cc1-c1ccc2nccn2c1`: the Potency result in test [1], in test [4], in test [5] and in [7] was “inactive” throughout. Moreover, the result in test [2], in test [3], in test [6] and in [8] was inactive.

For `Cc1ccccc1C(OCCN(C)C)c1ccccc1` (stereo not drawn), the Potency entry in test [1], in test [5] and in test [7] was “inactive” each time. Also, the call in test [2], in test [3], in test [6] and in [8] was inactive.

As for `O=NN(CCCl)C(=O)NCCCl`, the Potency result in test [1], in test [4], in test [5] and in test [7] was “inactive” each time. Also, the result in test [2], in [3], in [9], in test [6] and in [8] was inactive.

Consider `c1ccc([C@H]2CN3CCSC3=N2)cc1`, for which the Potency result in [1], in test [4], in test [5] and in [7] was “inactive” throughout. Also, the call in [2], in [3], in [6] and in test [8] was inactive.

As for `CCCC(CCC)C(=O)O`, the Potency entry in test [1], in test [4], in test [5] and in test [7] was “inactive” throughout. Besides, the molecule was classed as inactive in [2], in test [3], in [6] and in [8].

With `CC(C[N+](C)(C)C)OC(N)=O` (stereo not drawn), the Potency entry in test [1], in [4], in test [5] and in test [7] was “inactive” in each case. In addition, the result in [2], in test [3], in test [6] and in [8] was inactive.

Consider `Cc1cc2c(C(C)C)c(O)c(O)c(C=O)c2c(O)c1-c1c(C)cc2c(C(C)C)c(O)c(O)c(C=O)c2c1O`, for which the molecule was called inactive in test [2], in test [3], in test [6] and in test [8]. The Potency was 23.4 µM (active) in test [4]; 3.98 µM (active) in test [5]; 3.16 µM (active) and 28.2 µM (active) in test [10].

In the case of `CCC(C)n1ncn(-c2ccc(N3CCN(c4ccc(OC[C@H]5CO[C@](Cn6cncn6)(c6ccc(Cl)cc6Cl)O5)cc4)CC3)cc2)c1=O` (stereo partly drawn), the molecule was classed as inactive in test [2] and in test [8]. Further, the Potency entry in test [4] and in [5] was “inactive” in each case.

As to `O=c1n(CCCN2CCN(c3cccc(Cl)c3)CC2)nc2ccccn12`, the Potency entry in test [1], in [5] and in test [7] was “inactive” throughout. Also, the call in test [2], in [3], in test [6] and in [8] was inactive.

Turning to `N=c1nc(N2CCCCC2)cc(N)n1O`, the Potency entry in test [1], in test [5] and in test [7] was “inactive” each time. For the same molecule, the molecule was classed as inactive in test [2], in test [3], in [6] and in [8].

`Cc1cnc(NC(=O)C2=C(O)c3ccccc3S(=O)(=O)N2C)s1`: the result in [3] and in test [8] was inactive. Further, in test [5], the Potency entry is “inactive”.

Take `Cc1cccc(-c2[nH]c(C(C)(C)C)nc2-c2ccc3nccnc3c2)n1`: the Potency result in test [1], in [4] and in test [7] was “inactive” throughout. Moreover, the outcome in test [3], in test [6] and in test [8] was inactive.
